From PubChem
Hits are enriched below; roughly 7% of the tested compounds scored in any of these assays.
DRD3 agonist: agonists of human D3 dopamine receptor | D3R DiscoveRx beta-arrestin cells, luminescence, 90 min | P35462 | AID 652048 | max activation, % | 0.58% of 410,000 active; in the data active = max activation above about 30%; note: 0% is about no effect
Target sequence (P35462 whole entry, looked up): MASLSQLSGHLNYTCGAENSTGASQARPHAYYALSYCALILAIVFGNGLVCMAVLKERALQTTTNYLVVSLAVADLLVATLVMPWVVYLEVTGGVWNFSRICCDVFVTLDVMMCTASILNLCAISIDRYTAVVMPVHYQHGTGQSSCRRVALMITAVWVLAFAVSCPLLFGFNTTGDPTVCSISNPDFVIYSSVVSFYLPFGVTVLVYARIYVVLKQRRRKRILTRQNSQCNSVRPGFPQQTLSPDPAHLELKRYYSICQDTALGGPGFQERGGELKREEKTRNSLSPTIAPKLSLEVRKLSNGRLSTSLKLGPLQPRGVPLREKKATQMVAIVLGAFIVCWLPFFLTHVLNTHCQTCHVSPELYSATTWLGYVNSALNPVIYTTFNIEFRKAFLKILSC
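Agonist-mode cell screen: cells plated at 1500/well and incubated overnight at 37 °C, then exposed to library compounds for 90 min at 37 °C. Detection reagent was added for 30–60 min at room temperature, and luminescence was read.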
ATXN viability: cell viability loss in ATXN counter-screen; S2 cells (HEK-293 line with an ATXN2-luciferase reporter) viability, CellTiter-Fluor protease fluorescence, 24 h; 0.49% of 400,000 active; Potency, µM (titrated, usually from 56.7 µM), actives largely listed as cytotoxic; AID 651635; note: potency is the fitted concentration of half-maximal effect; nearly all actives have a fitted effect of over 40% in size
ATXN2 expr inh: ATXN2 expression inhibition. HEK-293 ATXN2-luciferase reporter, luminescence, 24 h. AID 1745845. 0.72% of 360,000 active. Potency, µM (top dose mostly 57 µM), without a hit: at the highest dose activity change, negative = inhibition, most hits filed as inhibitors; note: potency is the fitted concentration of half-maximal effect; % is set by controls: 0 for no effect and ±100 for the full control effect; nearly all actives have a fitted effect of over 55% in size
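ATXN2-luciferase reporter cells (luciferase flanked by upstream and downstream ATXN2 gene portions) were treated 24 h at 37 °C with compounds at up to 57 uM. SteadyGlo luminescence gave expression; GF-AFC fluorescence gave viability.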
D3 antag: D3 dopamine receptor (human) antagonism; P35462; D3R cells, DiscoveRx beta-arrestin luminescence, antagonist mode; hits give low values; max response, negative = inhibition, %; 2.5% of 360,000 active; AID 652054; in the data active = max response below about -50%; inconclusive = no clear call, values can overlap the other calls; note: % is set by controls: 0 for no effect and ±100 for the full control effect
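Cells expressing the human receptor were seeded at 1500 cells/well, incubated overnight at 37 degrees C in 5% CO2, then exposed to library compounds with dopamine controls for 90 minutes at 37 degrees C before luminescent detection.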
Integrin act MD: activates integrin-mediated alleviation for muscular dystrophy | Potency, µM (highest dose often 38.3 µM), inactives show at the highest dose activation, hits mostly activators | 0.064% of 350,000 active | alpha7betagal myoblasts, beta-gal FDG fluorescence, 48 h;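 note: potency is the fitted concentration of half-maximal effect; 100% = response of the positive control SU9516; nearly all actives have a fitted effect of over 60% in size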
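Alpha7betagal+/- myoblasts (passage 13) were plated 16-24 hr, then exposed to compounds (1:260 dilution of DMSO stock) for 48 hours at 37C. After MPER lysis, β-galactosidase reporter activity was read as FDG fluorescence (ex 480/em 540) after 30 minutes.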
IL1B secr inh: inhibitors of inflammasome signaling (IL-1 beta secretion); THP-1 LPS/ATP IL-1B secretion, AlphaLISA, 16 h; hits give low values; activity change, % at 57.5 µM; 4.7% of 360,000 active; AID 743279; in the data active = activity change below about -50%; inconclusive = mostly about -30% to -49%; note: % is set by controls: 0 for no effect and ±100 for the full control effect
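Secreted IL-1B measured by AlphaLISA bead assay after 16 h compound exposure of THP-1 cells; compounds (final up to 57.5 uM) added 1 h before LPS (250 ng/mL) and ATP (1.25 mM) stimulation; lower signal means less secretion.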
* = called active by the depositor; [ ] = remark or other dose. Unless noted, calls come from the whole dose curve; as a rule, active = well fitted curve in the direction sought with a large enough effect; inconclusive = small, poorly fitted or top-dose-only effect, or another doubt; inactive = no such curve, though single readings can be large; an effect the other way counts as inactive or inconclusive.

Results for O=C(Oc1c(-c2ccccc2)c(=O)n2c3c(cccc13)CC2)c1ccco1 ?
DRD3 agonist: 49.1*; ATXN viability: inactive; ATXN2 expr inh: -18.1%; D3 antag: 70.9; Integrin act MD: -6.2%; IL1B secr inh: 5.0

What do the screens show for `C=CS(=O)(=O)N(Cc1ccccc1Br)[C@H](CO)CC(C)C`?
DRD3 agonist: -0.2; ATXN viability: 31.6µM*; ATXN2 expr inh: inconclusive; D3 antag: -81.2*; Integrin act MD: 0.0%; IL1B secr inh: inconclusive

How did Cc1nnnn1/C(=C\c1ccccc1)C(=O)OCC(=O)NC1CCCCC1 do in these assays?
DRD3 agonist: -16.6; ATXN viability: inconclusive; ATXN2 expr inh: -33.1%; D3 antag: -12.8; Integrin act MD: 10.5%; IL1B secr inh: -103.3*

Results for CCOC(=O)c1cn(CC(=O)Nc2ccccc2C(=O)OCC)nn1 ?
DRD3 agonist: -5.7; ATXN viability: inactive; ATXN2 expr inh: 9.6%; D3 antag: -71.6*; Integrin act MD: -2.9%; IL1B secr inh: 6.8

How did CCC(=O)N1CCN(c2cc(N3CCN(C)CC3)c(F)cc2[N+](=O)[O-])CC1 do in these assays?
DRD3 agonist: 0.7; ATXN viability: inactive; ATXN2 expr inh: -7.2%; D3 antag: -6.3; Integrin act MD: 1.3%; IL1B secr inh: -2.8

What do the screens show for `CCN1CCN(c2nnc(-c3ccc(C)cc3)c3ccccc23)CC1`?
DRD3 agonist: -4.3; ATXN viability: inactive; ATXN2 expr inh: 3.0%; D3 antag: 2.0; Integrin act MD: 16.8%; IL1B secr inh: inconclusive

Results for Nc1c(C(=O)N/N=C/c2ccc(Cl)cc2)cnn1-c1ccccc1 ?
DRD3 agonist: 4.6; ATXN viability: inactive; ATXN2 expr inh: 12.2%; D3 antag: 6.5; Integrin act MD: 0.6%; IL1B secr inh: -1.9

What do the screens show for `Cc1c(Cl)cccc1NC(=S)NCCc1ccc(Cl)cc1`?
DRD3 agonist: -11.5; ATXN viability: inconclusive; ATXN2 expr inh: inconclusive; D3 antag: inconclusive; Integrin act MD: 17.7%

Results for COC(=O)CCn1c(C)cc(C(=O)COc2ccccc2C(N)=O)c1C ?
DRD3 agonist: 9.4; ATXN viability: inactive; ATXN2 expr inh: -12.4%; D3 antag: 15.5; Integrin act MD: -42.8%; IL1B secr inh: -99.3*

Results for CCOC(=O)c1c(C)n(C)c2ccc(OCC(O)Cn3c(C)nc4ccccc43)cc12 (stereo not given) ?
DRD3 agonist: 8.4; ATXN viability: inactive; ATXN2 expr inh: inconclusive; D3 antag: 14.8; Integrin act MD: -49.7%; IL1B secr inh: -53.5*

How did CCOc1ccc(NC(=O)CCCc2nc(-c3cccc(OC)c3)no2)cc1 do in these assays?
DRD3 agonist: -12.5; ATXN viability: inactive; ATXN2 expr inh: -10.8%

How did CCC(=O)N1CCN(c2ccccc2NC(=O)Cc2ccc(Cl)cc2)CC1 do in these assays?
DRD3 agonist: -4.3; ATXN viability: inactive; ATXN2 expr inh: -15.8%; D3 antag: -73.7*; Integrin act MD: 1.9%; IL1B secr inh: 0.0

Results for CC(Oc1cccc(Cl)c1)C(=O)Nc1cc(S(=O)(=O)N2CCCCC2)ccc1N1CCOCC1 (stereo not given) ?
DRD3 agonist: 1.7; ATXN viability: inactive; ATXN2 expr inh: -12.1%; D3 antag: -2.7; Integrin act MD: -8.9%; IL1B secr inh: -5.0

What do the screens show for `COc1ccc(C(=O)NC(=S)N2CCN(c3ccc([N+](=O)[O-])cc3)CC2)cc1`?
DRD3 agonist: -2.5; ATXN viability: inconclusive; ATXN2 expr inh: -11.8%; D3 antag: inconclusive; Integrin act MD: -12.0%; IL1B secr inh: inconclusive

How did COc1ccc(/C=C/C(=O)NC(=S)NNC(=O)c2cnccn2)cc1 do in these assays?
DRD3 agonist: 5.3; ATXN viability: inconclusive; ATXN2 expr inh: 14.1µM*; D3 antag: 13.3; Integrin act MD: 19.2%; IL1B secr inh: 124.7

What do the screens show for `C#CCOCCOCCOCCNc1nc(N2CCN(C(=O)CCCCCCCCCCNC(=O)Cn3cc(C[C@@H](C)O)nn3)CC2)nc(N2CCN(C(=O)CCCCCCCCCCNC(=O)[C@H](CCCN=C(N)N)n3cc(C[C@@H](C)CC)nn3)CC2)n1`?
DRD3 agonist: 4.4; ATXN viability: 20µM*; ATXN2 expr inh: inconclusive; D3 antag: 42.9; Integrin act MD: -2.1%; IL1B secr inh: -96.9*

How did CCOC(=O)c1ccccc1NC(=O)CSc1nnnn1C1CCCCC1 do in these assays?
DRD3 agonist: -29.7; ATXN viability: inactive; ATXN2 expr inh: 5.9%; D3 antag: -77.1*; Integrin act MD: -33.0%; IL1B secr inh: inconclusive

How did CN(C)S(=O)(=O)c1cc(NC(=O)CN2CCN(c3ccccc3F)CC2)ccc1Cl do in these assays?
DRD3 agonist: 49.3*; ATXN viability: inactive; ATXN2 expr inh: 6.6%; D3 antag: -6.6; Integrin act MD: -37.3%; IL1B secr inh: 0.0

How did O=C(NOC[C@H](O)CO)c1ccc(F)c(F)c1Nc1ccc(I)cc1F do in these assays?
DRD3 agonist: 6.4; ATXN viability: inconclusive; ATXN2 expr inh: inconclusive

How did Cc1ccc(NS(=O)(=O)c2ccc(CCC(=O)O)cc2)cc1 do in these assays?
DRD3 agonist: 2.9; ATXN viability: inactive; ATXN2 expr inh: -3.3%; D3 antag: 21.4; Integrin act MD: -11.0%; IL1B secr inh: 3.3

Results for CC(=O)N(Cc1ccccc1)c1ncc2c(n1)c(=O)c(C#N)c1ccccn12 ?
DRD3 agonist: -1.4; ATXN2 expr inh: -4.8%; D3 antag: 15.5; Integrin act MD: 10.6%; IL1B secr inh: 4.2

Results for Cc1ccc(S(=O)(=O)Nc2ccc(O)c(Sc3ncn[nH]3)c2)cc1 ?
DRD3 agonist: 20.7; ATXN viability: inactive; ATXN2 expr inh: 31.9%; D3 antag: 0.7; Integrin act MD: -12.1%; IL1B secr inh: 6.8

What do the screens show for `CC(C)N1CCC1(C)C(=O)Nc1ccc2scnc2c1` (stereo not given)?
DRD3 agonist: -2.0; ATXN viability: inactive; ATXN2 expr inh: 6.1%; D3 antag: 13.0; IL1B secr inh: 7.2

What do the screens show for `O=C1C=CC(O)C2(CO)OC12` (stereo not given)?
DRD3 agonist: 2.5; ATXN viability: inconclusive; D3 antag: 12.4; Integrin act MD: -56.2%; IL1B secr inh: -89.7*

How did CCc1ccc(CNC(=O)c2ccc3c(c2)NC(=O)C(N2CCOCC2)S3)cc1 (stereo not given) do in these assays?
DRD3 agonist: -6.1; ATXN viability: inconclusive; D3 antag: -3.5; Integrin act MD: -51.7%; IL1B secr inh: -6.4
